# Experimental data: PubChem BioAssay (NCI)
# The panel holds about 79,000 compounds, 15% with a hit somewhere; the sample as a whole holds those more often. Unmarked numbers belong to inactive results. The source made the active and inactive calls. Rule as the data show it: active = growth inhibition above about 70%; inactive = the rest.
# Key:
# [1] = NCI Yeast Anticancer Drug Screen. Data for the wt1 strain (AID 149);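 also: 0% = growth of vehicle-treated wt1 cultures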; conditions: S. cerevisiae wt1 strain (SPY 50644) growth inhibition, active compounds read high
# In short: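 wt1 strain grown with compound or vehicle; inhibition taken from the growth difference.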
# [2] = NCI Yeast Anticancer Drug Screen. Data for the rad50EPP+ strain (AID 151);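 also: 0% = growth of vehicle-treated control cultures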; conditions: S. cerevisiae rad50 mutant strain, active compounds read high
# In short: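 Genetically defined yeast (rad50EPP+, DNA damage repair alteration) is grown with compound, and inhibition of growth is expressed relative to vehicle-treated controls.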
# [3] = NCI Yeast Anticancer Drug Screen. Data for the mgt1 strain (AID 153); conditions: S. cerevisiae mgt1 mutant growth inhibition, active compounds read high
# In short: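 In the mgt1 strain, test compounds were added and growth inhibition was determined relative to vehicle-treated controls.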
# [4] = NCI Yeast Anticancer Drug Screen. Data for the rad50 strain (AID 155);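 also: 0% = growth of vehicle-only cultures of the same strain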; conditions: S. cerevisiae rad50 strain growth inhibition, active compounds read high
# In short: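 DNA repair mutant yeast, compound exposure, growth read-out; inhibition is taken relative to vehicle.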
# [5] = NCI Yeast Anticancer Drug Screen. Data for the mec2-1 strain (AID 157); conditions: S. cerevisiae mec2-1 strain, active compounds read high
# In short: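 Each compound was tested on mec2-1 yeast, a strain altered in DNA damage repair or cell cycle control. Growth inhibition is reported relative to vehicle.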
# [6] = NCI Yeast Anticancer Drug Screen. Data for the rad14 strain (AID 159);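 also: 0% = growth of vehicle-treated control cultures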; conditions: S. cerevisiae rad14 strain growth inhibition, active compounds read high
# In short: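 DNA repair-defective yeast, compound-exposed; % growth inhibition derived by comparison with vehicle-treated controls.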
# [7] = NCI Yeast Anticancer Drug Screen. Data for the sgs1 mgt1 strain (AID 161);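 also: 0% = growth of cultures given vehicle only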; conditions: S. cerevisiae sgs1 mgt1 strain, active compounds read high
# In short: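 Genetically altered yeast, compound exposure, growth inhibition relative to vehicle.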
# [8] = NCI Yeast Anticancer Drug Screen. Data for the CLN2oe strain (AID 163);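 also: 0% = growth of vehicle-only control cultures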; conditions: S. cerevisiae CLN2oe strain, active compounds read high
# In short: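 First, the altered yeast strain was treated with each compound; second, its growth was measured; finally, inhibition was derived by comparison with vehicle controls.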
# [9] = NCI Yeast Anticancer Drug Screen. Data for the cln2 rad14 strain (AID 165);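 also: 0% = growth equal to vehicle treated cultures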; conditions: S. cerevisiae cln2 rad14 strain, active compounds read high
# In short: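 Test compounds were added to cln2 rad14 yeast cultures; inhibition of growth was then determined by comparison with vehicle treatment.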
# [10] = NCI Yeast Anticancer Drug Screen. Data for the bub3 strain (AID 167); conditions: S. cerevisiae bub3 mutant strain, active compounds read high
# In short: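 In this screen, a yeast mutant lacking normal mitotic checkpoint function is challenged with compound. Relative growth versus vehicle gives the inhibition value.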
# [11] = NCI Yeast Anticancer Drug Screen. Data for the wt2 strain (AID 169);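 also: 0% = growth of vehicle-treated yeast cultures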; conditions: S. cerevisiae wt2 strain growth inhibition, active compounds read high
# In short: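 The panel's yeast strains carry defined changes in DNA repair or cell cycle genes. Each strain is grown with compound, and growth loss is scored relative to vehicle.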
# [12] = NCI Yeast Anticancer Drug Screen. Data for the mlh1 strain (AID 171);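 also: 0% = growth of vehicle-treated control cultures of the same strain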; conditions: S. cerevisiae mlh1 strain growth inhibition, active compounds read high
# In short: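 Inhibition values reflect reduced yeast growth in the presence of compound, referenced to vehicle controls, using a strain chosen for its alteration in DNA repair or cell cycle control.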
# [13] = NCI Yeast Anticancer Drug Screen. Data for the sgs1 strain (AID 173);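 also: 0% = growth of vehicle-only control cultures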; conditions: S. cerevisiae sgs1 mutant, active compounds read high
# In short: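 Vehicle-treated cultures served as reference for growth inhibition of a yeast strain altered in DNA damage repair or cell cycle control after compound exposure.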
# [14] = NCI Yeast Anticancer Drug Screen. Data for the mlh1 rad18 strain (AID 175); conditions: S. cerevisiae mlh1 rad18 strain growth inhibition, active compounds read high
# In short: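 Inhibition values reflect reduced growth of mutant yeast versus vehicle-treated controls following compound exposure; the mutations affect DNA damage repair.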
# [15] = NCI Yeast Anticancer Drug Screen. Data for the rad18 strain (AID 177); conditions: S. cerevisiae rad18 mutant growth inhibition, active compounds read high
# In short: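 Steps: expose repair-mutant yeast to compound; measure growth; express as inhibition relative to vehicle control.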
# [16] = at 5.0 µM (retest, dose inferred, filed as 0.5)
# [17] = at 50.0 µM (retest, dose inferred, filed as 5.0)
compound,measurement,setting,value
NCC(O)CSCc1ccc(Cl)cc1 (stereo not drawn),growth inhibition,[1]; at 1.2 µM,-3%
same,growth inhibition,[1]; at 3.7 µM,-5%
same,growth inhibition,[1]; at 11.0 µM,-3%
same,growth inhibition,[1]; at 33.0 µM,-3%
same,growth inhibition,[1]; at 100.0 µM,0%
same,growth inhibition,[2]; at 1.2 µM,-3%
same,growth inhibition,[2]; at 3.7 µM,-4%
same,growth inhibition,[2]; at 11.0 µM,1%
same,growth inhibition,[2]; at 33.0 µM,-5%
same,growth inhibition,[2]; at 100.0 µM,-2%
same,growth inhibition,[3]; at 1.2 µM,-4%
same,growth inhibition,[3]; at 3.7 µM,-2%
same,growth inhibition,[3]; at 11.0 µM,-2%
same,growth inhibition,[3]; at 33.0 µM,0%
same,growth inhibition,[3]; at 100.0 µM,7%
same,growth inhibition,[4]; at 1.2 µM,-2%
same,growth inhibition,[4]; at 3.7 µM,2%
same,growth inhibition,[4]; [16],5%
same,growth inhibition,[4]; at 11.0 µM,2%
same,growth inhibition,[4]; at 33.0 µM,7%
same,growth inhibition,[4]; [17],5%
same,growth inhibition,[4]; at 50.0 µM,0.9%
same,growth inhibition,[4]; at 100.0 µM,17%
same,growth inhibition,[5]; at 1.2 µM,-3%
same,growth inhibition,[5]; at 3.7 µM,-2%
same,growth inhibition,[5]; [16],-14%
same,growth inhibition,[5]; at 11.0 µM,-2%
same,growth inhibition,[5]; at 33.0 µM,-2%
same,growth inhibition,[5]; [17],5%
same,growth inhibition,[5]; at 50.0 µM,25.1%
same,growth inhibition,[5]; at 100.0 µM,3%
same,growth inhibition,[6]; at 1.2 µM,-2%
same,growth inhibition,[6]; at 3.7 µM,-2%
same,growth inhibition,[6]; at 11.0 µM,3%
same,growth inhibition,[6]; at 33.0 µM,7%
same,growth inhibition,[6]; at 100.0 µM,34%
same,growth inhibition,[7]; [16],-7%
same,growth inhibition,[7]; [17],25%
same,growth inhibition,[7]; at 50.0 µM,31%
same,growth inhibition,[8]; at 1.2 µM,-2%
same,growth inhibition,[8]; at 3.7 µM,0%
same,growth inhibition,[8]; at 11.0 µM,-2%
same,growth inhibition,[8]; at 33.0 µM,0%
same,growth inhibition,[8]; at 100.0 µM,28%
same,growth inhibition,[9]; [16],-7%
same,growth inhibition,[9]; [17],10%
same,growth inhibition,[9]; at 50.0 µM,86.5% (active)
same,growth inhibition,[10]; at 1.2 µM,-2%
same,growth inhibition,[10]; at 3.7 µM,-2%
same,growth inhibition,[10]; [16],-13%
same,growth inhibition,[10]; at 11.0 µM,1%
same,growth inhibition,[10]; at 33.0 µM,20%
same,growth inhibition,[10]; [17],64%
same,growth inhibition,[10]; at 50.0 µM,74.1% (active)
same,growth inhibition,[10]; at 100.0 µM,42%
same,growth inhibition,[11]; at 1.2 µM,-6%
same,growth inhibition,[11]; at 3.7 µM,-9%
same,growth inhibition,[11]; at 11.0 µM,-4%
same,growth inhibition,[11]; at 33.0 µM,1%
same,growth inhibition,[11]; at 100.0 µM,-8%
same,growth inhibition,[12]; at 1.2 µM,-5%
same,growth inhibition,[12]; at 3.7 µM,-4%
same,growth inhibition,[12]; at 11.0 µM,-4%
same,growth inhibition,[12]; at 33.0 µM,-1%
same,growth inhibition,[12]; at 100.0 µM,22%
same,growth inhibition,[13]; at 1.2 µM,-9%
same,growth inhibition,[13]; at 3.7 µM,12%
same,growth inhibition,[13]; at 11.0 µM,-16%
same,growth inhibition,[13]; at 33.0 µM,7%
same,growth inhibition,[13]; at 100.0 µM,42%
same,growth inhibition,[14]; [16],-5%
same,growth inhibition,[14]; [17],18%
same,growth inhibition,[14]; at 50.0 µM,82.8% (active)
same,growth inhibition,[15]; at 1.2 µM,-5%
same,growth inhibition,[15]; at 3.7 µM,-1%
same,growth inhibition,[15]; at 11.0 µM,0%
same,growth inhibition,[15]; at 33.0 µM,-2%
same,growth inhibition,[15]; at 100.0 µM,11%
